The results in this text go back to PubChem BioAssay (NCI).

Test systems include RPMI-8226 leukemia; OVCAR-8 ovarian; OVCAR-5 ovarian; OVCAR-4 ovarian; SK-OV-3 ovarian; IGROV1 ovarian; OVCAR-3 ovarian; HS 578T breast; NCI/ADR-RES ovarian; T-47D breast; BT-549 breast; MDA-MB-435 melanoma; SW-620 colon; MCF7 breast; HCT-116 colon; HCC-2998 colon; KM12 colon; SR leukemia.
Common to all, as to assay: NCI-60 one-dose screen, 48 h (100 = growth as untreated, 0 = no growth, -100 = all killed)
Common to all, as to conditions: 10 µM unless noted

Compounds without any hit were thinned out: in the full panel of roughly 83,000, 20% have a hit.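 Results are percent growth after 48 hours of single-concentration exposure. 100 means growth as in untreated cells, lower positive values show inhibition; negative values down to -100 show cell death.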 Unmarked numbers belong to inactive results. Calls of active or inactive are those of the source. The calls were made as follows: active = growth percent below 10; inactive = the rest.

Take `CCOC(=O)C(=Cc1ccccc1F)C(=O)OCC`: the growth in the assay on RPMI-8226 leukemia is 93.1%; in the assay with OVCAR-8 ovarian, 105%; in the assay on OVCAR-5 ovarian, 106%; in the assay on OVCAR-4 ovarian it was 97%; with SK-OV-3 ovarian, 106%; in the assay with IGROV1 ovarian, 95.2%. Further, the growth in the assay on OVCAR-3 ovarian is 95.2%; in the assay on HS 578T breast, 104%; in the assay with NCI/ADR-RES ovarian, 100%; with T-47D breast, 67.4%; in the assay with BT-549 breast it was 87.4%; in the assay on MDA-MB-435 melanoma, 84.6%. Moreover, the growth in the assay on SW-620 colon was 107%; with MCF7 breast it was 58.6%; in the assay on HCT-116 colon it was 75.1%; in the assay on HCC-2998 colon it was 110%; in the assay with KM12 colon, 84.7%.
Turning to `Nc1cccc(-c2nc3sccn3c2-c2ccnc(NCCCNS(=O)(=O)c3ccc(C(F)(F)F)cc3)n2)c1`, the growth with SR leukemia is 15.5%; with OVCAR-8 ovarian, 7.14% (active); in the assay on OVCAR-5 ovarian, 40.9%; with OVCAR-4 ovarian it was -1% (active); in the assay with SK-OV-3 ovarian it was 23.8%; with IGROV1 ovarian, 4.78% (active). For the same compound, the growth was 6.08% (active) in the assay on OVCAR-3 ovarian; 12.3% in the assay with HS 578T breast; 0.058% (active) in the assay on NCI/ADR-RES ovarian; -16.9% (active) with T-47D breast; 0.811% (active) in the assay on BT-549 breast; -14.8% (active) in the assay on MDA-MB-435 melanoma. The growth in the assay with SW-620 colon is 12.7%; in the assay with MCF7 breast it was 2.11% (active); in the assay with HCT-116 colon it was 3.07% (active); in the assay with HCC-2998 colon, 18.1%; with KM12 colon it was 1.52% (active).
For `CC1(C)CC(=O)C(c2c(-c3ccccc3)[nH]c3[nH]c(=S)[nH]c(=O)c23)=C(O)C1`, the growth with RPMI-8226 leukemia is 101%; with OVCAR-8 ovarian, 100%; in the assay with OVCAR-5 ovarian it was 98.4%; in the assay with OVCAR-4 ovarian it was 114%; in the assay on SK-OV-3 ovarian it was 114%; in the assay with IGROV1 ovarian, 132%. Further, the growth in the assay on OVCAR-3 ovarian is 124%; in the assay on HS 578T breast, 123%; in the assay with NCI/ADR-RES ovarian, 108%; in the assay on T-47D breast, 98.1%; in the assay with BT-549 breast it was 106%; in the assay with MDA-MB-435 melanoma, 90.8%. For the same compound, the growth is 104% in the assay on SW-620 colon, 99.6% in the assay with MCF7 breast, 102% with HCT-116 colon and 108% in the assay with HCC-2998 colon.
For `CS(CCCCN=C=S)=NC(=O)c1c(F)c(F)c(F)c(F)c1F` (stereo not drawn), the growth is 2.68% (active) in the assay with SR leukemia; 91.9% in the assay on OVCAR-8 ovarian; 109% with OVCAR-5 ovarian; 74.4% with OVCAR-4 ovarian; 91.7% in the assay with SK-OV-3 ovarian; 76.8% in the assay on IGROV1 ovarian. Further, the growth in the assay on OVCAR-3 ovarian was 57.3%; in the assay on HS 578T breast, 90.8%; with NCI/ADR-RES ovarian, 97.3%; in the assay with T-47D breast, 19.1%; in the assay on MDA-MB-435 melanoma it was 70.8%; with SW-620 colon, 52.6%. The growth was 22.8% with MCF7 breast, 54% with HCT-116 colon, 104% with HCC-2998 colon and 55.8% in the assay on KM12 colon.
Consider `COc1ccc(-c2cc(-c3ccc(N(C)C)cc3)nc(NC(=O)c3ccncc3)n2)cc1`, for which the growth is 121% in the assay with SR leukemia; 97.7% in the assay with OVCAR-8 ovarian; 109% in the assay with OVCAR-5 ovarian; 122% in the assay with OVCAR-4 ovarian; 117% in the assay with SK-OV-3 ovarian; 95.2% in the assay on IGROV1 ovarian. Besides, the growth in the assay on OVCAR-3 ovarian was 98.8%; in the assay on HS 578T breast, 97.2%; in the assay with NCI/ADR-RES ovarian, 96.6%; in the assay with T-47D breast it was 88.9%; in the assay with BT-549 breast, 104%; with MDA-MB-435 melanoma, 104%. For the same compound, the growth in the assay on SW-620 colon is 98.7%; with MCF7 breast, 78%; with HCT-116 colon, 94%; with HCC-2998 colon, 100%; in the assay with KM12 colon it was 97.8%.
Turning to `CC(C)c1c(C(=O)Nc2ccccc2)c(-c2ccccc2)c(-c2ccc(F)cc2)n1CC[C@@H]1CC=CC(=O)O1`, the growth in the assay on RPMI-8226 leukemia is -25.9% (active); with OVCAR-8 ovarian, -19.9% (active); in the assay with OVCAR-5 ovarian, 57.1%; with OVCAR-4 ovarian it was 19.8%; with SK-OV-3 ovarian it was 31.6%; in the assay on IGROV1 ovarian, -27.5% (active). For the same compound, the growth in the assay on OVCAR-3 ovarian was -73.3% (active); with HS 578T breast, 18.1%; in the assay on NCI/ADR-RES ovarian, -1.87% (active); in the assay on T-47D breast, 17.1%; in the assay with BT-549 breast, -30.6% (active); in the assay with MDA-MB-435 melanoma it was 2.54% (active). Also, the growth in the assay with SW-620 colon was -45.1% (active); with MCF7 breast it was -22.8% (active); in the assay on HCT-116 colon, -62.5% (active); in the assay with HCC-2998 colon it was -69.8% (active); in the assay on KM12 colon, -60.7% (active).
`CC(C)(C)n1cc(-c2ccnc(NCCNS(=O)(=O)c3ccccc3)c2)c(-c2cccc(O)c2)n1`: the growth with SR leukemia was 27.3%; with OVCAR-8 ovarian, 67.2%; in the assay on OVCAR-5 ovarian, 78.4%; with OVCAR-4 ovarian, 60.6%; in the assay with IGROV1 ovarian it was 76%; in the assay on HS 578T breast, 62.4%. Moreover, the growth with NCI/ADR-RES ovarian was 74.8%; with T-47D breast it was 24.3%; in the assay with BT-549 breast, 26.4%; in the assay with MDA-MB-435 melanoma, 68.3%; in the assay on SW-620 colon, 16.2%; with MCF7 breast it was 36.5%. Moreover, the growth is 47.2% in the assay on HCT-116 colon, 47.5% with HCC-2998 colon and 42.8% with KM12 colon.
Regarding `C[C@@]1(N2C(=O)OC[C@@H]2c2ccccc2)C(=O)N([C@H](CC(=O)N2CCC(N3CCCCC3)CC2)C(=O)NCc2cccc(C(F)(F)F)c2)[C@@H]1/C=C/c1ccccc1`, the growth in the assay with SR leukemia is -38.4% (active); in the assay on OVCAR-8 ovarian, 89.8%; with OVCAR-5 ovarian it was 115%; in the assay on OVCAR-4 ovarian it was 66.3%; with SK-OV-3 ovarian, 78.9%; in the assay with IGROV1 ovarian, 72.1%. The growth was 73.2% with OVCAR-3 ovarian; 66.1% in the assay on HS 578T breast; 81.8% with NCI/ADR-RES ovarian; 27.4% with T-47D breast; 78.1% in the assay with BT-549 breast; 1% (active) in the assay with MDA-MB-435 melanoma. In addition, the growth in the assay on SW-620 colon was 58.5%; in the assay with MCF7 breast, 25.3%; in the assay on HCT-116 colon it was 44.9%; in the assay with HCC-2998 colon, 47.3%; in the assay on KM12 colon, 55.9%.
For `CC(C)CC(CC1=CCC2CC1C2(C)C)C1=C(O)C(C)(C)C(=O)C(C)(C)C1=O` (stereo not drawn), the growth in the assay with RPMI-8226 leukemia is -26.4% (active); in the assay on OVCAR-8 ovarian, 5.12% (active); in the assay on OVCAR-5 ovarian, 22.7%; in the assay with OVCAR-4 ovarian, 32.5%; in the assay with SK-OV-3 ovarian, -12.6% (active); in the assay with IGROV1 ovarian it was 39%. Further, the growth in the assay with OVCAR-3 ovarian is 16.2%; in the assay with HS 578T breast it was 6.67% (active); in the assay on NCI/ADR-RES ovarian, 7.18% (active); in the assay with T-47D breast, 4.63% (active); in the assay with BT-549 breast it was -6.03% (active); with MDA-MB-435 melanoma, 11%. In addition, the growth was 14.2% with SW-620 colon, 7.94% (active) in the assay on MCF7 breast, 6.3% (active) in the assay with HCT-116 colon and 17.6% with HCC-2998 colon.
